Source: PubChem (National Center for Advancing Translational Sciences (NCATS))
Rows were chosen to be rich in hits. Some 2.3% of all compounds tested hit in one or more screens of this group.
Tau fibril ThT: qHTS for Inhibitors of Tau Fibril Formation, Thioflavin T Binding. Microtubule-associated protein tau (Homo sapiens), P10636. recombinant tau K18 P301L, heparin-induced fibrillization, ThT fluorescence. Potency, µM (highest dose often 57.4 µM), actives largely listed as inhibitors. 2.1% of 270,000 active; note: nearly all actives have a fitted effect of over 55% in size
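Tau K18 P301L fragment (15 uM unlabeled plus 0.24 uM Alexa 594-labeled) in 100 mM sodium acetate pH 7 with compound, fibrillization induced by 20 uM heparin for 6 hr at 37 C. Thioflavin T (30 uM) added, fluorescence read after 1 hr (ex 450, em 510 nm).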
USP1 inh: Inhibitors of USP1/UAF1: Primary Screen; recombinant USP1/UAF1, Ub-Rhodamine cleavage fluorescence; Potency, µM (doses to about 57.1 µM), actives largely listed as inhibitors; 0.23% of 390,000 active; note: nearly all actives have a fitted effect of over 60% in size
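Step one: compound is pinned into 1nM USP1/UAF1 in HEPES pH 7.8 buffer with TCEP. Step two: 15 min room-temperature incubation. Step three: Ub-Rho (150nM final) starts cleavage, tracked by fluorescence over six one-minute reads.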
Tau FP inhib: qHTS for Inhibitors of Tau Fibril Formation, Fluorescence Polarization; Microtubule-associated protein tau (Homo sapiens), P10636; 0.39% of 280,000 active; K18 P301L tau heparin fibrillization, Alexa594 FP, 6 h; Potency, µM (series often up to 57.7 µM), hits mostly inhibitors; AID 1468, 2008; note: nearly all actives have a fitted effect of over 55% in size
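Compound effects on tau fibrillization are measured by Alexa 594 fluorescence polarization (ex 555, em 632 nm). K18 P301L tau is used at 15 uM with 0.24 uM labeled tracer, and 20 uM heparin induces aggregation over 6 hr at 37 C.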
Coupling enz: qHTS Assay for Inhibitors of Fructose-1,6-bisphosphate Aldolase from Giardia Lamblia: Coupling assay counterscreen | coupling enzyme system counterscreen, AmpLite Red fluorescence | 0.67% of 290,000 active | activity change, negative = inhibition, % at 58.2 µM, hits read low; in the data active = activity change below about -30%
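First, compound is pin-transferred into glyceraldehyde-3-phosphate coupling-enzyme reagent at 57.5 uM final and held 10 min at RT. Next, substrate, coupling system and AmpLite Red are added. After 20 min RT, fluorescence (525/598 nm) is read.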
Tau fluor cs: Counterscreen qHTS for Inhibitors of Tau Fibril Formation, Fluorescence Polarization; tau K18 P301L Alexa594 fluorescence, heparin fibrillization; Potency, µM (titrated, usually from 57.7 µM); 0.93% of 280,000 active; AID 1463, 2008; note: nearly all actives have a fitted effect of over 55% in size
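Human tau K18 P301L (15 uM unlabeled, 0.24 uM Alexa 594-labeled) in 100 mM sodium acetate pH 7 with 20 uM heparin, 6 hr at 37 C. ThT 30 uM added, 1 hr ambient; Alexa 594 FP and total fluorescence read at 555/632 nm.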
Each line names hits and unclear results; the compound was inactive in the other large screens; [ ] = dose if it differs, or a comment. Unless noted, calls come from the whole dose curve; as a rule, active = well fitted curve in the direction sought with a large enough effect; inconclusive = small, poorly fitted or top-dose-only effect, or another doubt; inactive = no such curve, though single readings can be large; an effect the other way counts as inactive or inconclusive.

O=C1CC(c2ccc(O)cc2)Oc2cc(O)cc(O)c21 (centres undefined)	none
N#C/C(=C/c1ccc(N2CCCCC2)o1)C(=O)Nc1ccc2ccccc2c1	Tau fibril ThT 13µM, Tau fluor cs inconclusive
COc1ccc(CCNC(=O)c2cc(Nc3cc(C)cc(C)c3)nc3ccccc23)cc1OC	Tau fluor cs inconclusive (no result: Coupling enz)
COc1ccc(-c2nc(-c3ccccc3)c(-c3ccc(O)cc3)[nH]2)cc1	Tau fibril ThT inconclusive, Tau FP inhib inconclusive, Tau fluor cs 14µM[quencher] (no result: Coupling enz)
COc1ccc(-c2nn(-c3ccccc3)cc2C(=O)Nc2nccs2)cc1	Tau FP inhib 28µM, Tau fluor cs inconclusive
CCCCCCCCCCCCCCCCCCOC[C@@H](O)COP(=O)([O-])OCC[N+](C)(C)C	none (no result: USP1 inh)
Cn1c(=O)c2cc(NCc3ccccc3)nnc2n(C)c1=O	Coupling enz -59
Cc1ccc(NS(=O)(=O)c2cc([N+](=O)[O-])ccc2NNC(=S)Nc2cc(C)ccc2C)c(C)c1	Tau fibril ThT inconclusive, Tau fluor cs 12.6µM[quencher]
O=C(N/N=C/c1cccc([N+](=O)[O-])c1)c1ccccc1-n1cccc1	Coupling enz -38.2
Cc1ccc(S(=O)c2ccc([N+](=O)[O-])c3nonc23)cc1 (centres undefined)	USP1 inh 16µM (no result: Tau fibril ThT, Tau FP inhib, Coupling enz, Tau fluor cs)
NC(=S)n1[nH]c(-c2ccc([N+](=O)[O-])cc2)c(N=Nc2cccc(Cl)c2)c1=O	Tau fibril ThT 13µM, Tau fluor cs 14µM[quencher]
CC(=O)c1c(C)oc2c1cc(NS(=O)(=O)c1ccc(C(C)(C)C)cc1)c1ccccc12	Tau fluor cs inconclusive (no result: Coupling enz)
COc1cccc2c1Oc1ncccc1N(c1ccc(C(=O)NCc3ccccc3C)s1)C2	Tau FP inhib inconclusive (no result: Coupling enz)
O=C1/C(=C/c2ccc(F)cc2)CCC1C1CCCC1 (centres undefined)	none
COc1ccc(NC(=O)Nc2cccc([N+](=O)[O-])c2)cc1Cl	Tau fibril ThT 15.8µM, Tau FP inhib inconclusive, Tau fluor cs 14.1µM[quencher]
COc1ccc(CCNC(=O)Cc2cccs2)cc1	none
Cc1cc[n+](-c2[nH]c(=O)sc2/C=N/N=C(\[O-])c2ccccc2)cc1	none
COc1cc(-c2nc3n(n2)C(c2ccc(F)cc2)C(C(N)=O)=C(C)N3)cc(OC)c1OC (centres undefined)	USP1 inh inconclusive (no result: Coupling enz)
COc1ccc(C(C)=O)cc1CSc1nc(Nc2ccc(F)c(F)c2)c2ccccc2n1	USP1 inh inconclusive (no result: Coupling enz)
CCC(=O)Nc1ccccc1C(=O)OCc1cc(=O)n2cc(C)sc2n1	Tau fibril ThT inconclusive (no result: Coupling enz)
CCOC(=O)N1CCC(N2Cc3cccc(C(=O)Nc4cccc(F)c4)c3C2=O)CC1	Tau fibril ThT inconclusive, Tau FP inhib inconclusive, Tau fluor cs 4µM[quencher]
Cc1ccccc1OCc1ccc(-c2nc(C#N)c(NCc3cccnc3)o2)o1	Tau fibril ThT inconclusive, Tau FP inhib inconclusive, Tau fluor cs 18µM[quencher] (no result: Coupling enz)
COc1ccc(CCNC(=O)Cn2c(=O)n(-c3ccc(C)c(C)c3)c(=O)c3c(C)c(C)sc32)cc1OC	none (no result: Coupling enz)
CCOC(=O)c1c(NC(=O)CSc2c[nH]c3ccccc23)sc2c1CCC2	Tau FP inhib inconclusive, Tau fluor cs 10µM[quencher]
Nc1ccccc1SC1CC(=O)N(c2ccc(Cl)c(Cl)c2)C1=O (centres undefined)	Tau FP inhib 28µM, Tau fluor cs inconclusive
COc1cc(OC)cc(C(=O)NCCSc2c[nH]c3ccccc23)c1	Tau fluor cs inconclusive (no result: Tau fibril ThT)
O=C1/C(=C\c2ccccn2)SC(=S)N1Nc1ncc(C(F)(F)F)cc1Cl	Tau fibril ThT 28µM, Tau FP inhib inconclusive (no result: Coupling enz)
COC(=O)C1CCN(C2=C(NS(=O)(=O)c3ccc(Cl)cc3)C(=O)c3ccccc3C2=O)CC1	Tau fibril ThT 14.1µM, USP1 inh inconclusive, Tau fluor cs inconclusive
